This is an account of results in PubChem BioAssay (EPA / NIEHS).

Activity calls are given as the source filed them. How the source made its calls: active means hit-call score of the fitted dose curve at least 0.9, where 1 is the maximum; inactive means score below 0.9.

The AC50 is the concentration at which the activity in the assay is half-maximal.

The assay is described as follows: ATG_RORE_CIS: Attagene CIS-FACTORIAL HepG2 Assay for human RAR-related Orphan Receptor Element (RORE) (AID 2282959). Conditions: HepG2 Attagene cis-factorial RORE reporter, mRNA; actives raise or lower the signal. The procedure: ATG_CIS is a cell-based, multiplexed-readout assay that uses HepG2, a human liver cell line, with measurements taken at 24 hours after chemical dosing in a 24-well plate.ATG_RORE_CIS is one of 52 assay component(s) measured or calculated from the ATG_CIS assay. It is designed to make measurements of mRNA induction, a form of inducible reporter, as detected with fluorescence intensity signals by Reverse transcription polymerase chain reaction (RT-PCR) and Capillary electrophoresis technology.Data from the assay component ATG_RORE_CIS was analyzed into 1 assay endpoint. This assay endpoint, ATG_RORE_CIS, was analyzed with bidirectional fitting relative to DMSO as the negative control and baseline of activity. Using a type of inducible reporter, measures of mRNA for gain or loss-of-signal activity can be used to understand the reporter gene at the transcription factor-level as they relate to the gene RORA and RORB and RORC. Furthermore, this assay endpoint can be referred to as a primary readout, because this assay has produced multiple assay endpoints where this one serves a reporter gene function. To generalize the intended target to other relatable targets, this assay endpoint is annotated to the nuclear receptor intended target family, where the subfamily is orphan.
Human liver HepG2 cells are transiently transfected with multiple reporter transcription units (MRTUs) in 6-well plates using FuGene 6 reagent (Roche; 3 ml FuGene/1 mg DNA). The MRTU constructs are regulated by a cis-regulating element (promoter). […] A major difference between the CIS and TRANS system is that in CIS activities of endogenous TFs are measured, whereas the TRANS assay evaluates changes in activities of exogenous, chimeric NR-Gal4 proteins. […] At the end of 24 hour incubation, total RNA was isolated using TriZol reagent (Invitrogen). The isolated RNA is then reverse-transcribed using oligo(dT) primer and Mo-MLV reverse transcriptase (Invitrogen) with DNAse I (Ambion) treatment for 30 min. The one-tenth of the produced cDNA was amplified by PCR using Taq DNA polymerase (Invitrogen) and two reporter sequence-specific primers. The PCR products were fluorescently labeled by primer extension with 6-arboxyfluorescein (6-FAM) 5'-labeled reporter sequence-specific primer (2 min at 95 C, 20 s at 68 C and 10 min at 72 C) and these products were digested with 5U of HpaI (New England Biolabs) for 2h at 37 C. The fragments were purified using Qiaquick PCR columns (Qiagen), analyzed on an ABI 3130xL genetic analyzer (Applied Biosystems) with peak positions identified by using a set of X-rhodamine (ROX)-labeled MapMarker1000 molecular weight standards (BioVentures). The raw capillary electrophoresis data was processed using Attagraph software (Attagene).
Regarding `NC(=O)NN=Cc1ccc([N+](=O)[O-])o1`, the compound was classed as inactive. Still for that read-out and setting: as for `CC(C)CC(C)O` (stereo not given), the entry is “inactive”. On to `CCCOc1ccc(S(=O)(=O)N2CCN(CC)CC2)cc1-c1nc2c(CC)n(Cc3ccccn3)nc2c(=O)[nH]1`, for which the AC50 was 2.63 µM (active). Take `O=S(=O)(O)CCC(F)(F)C(F)(F)C(F)(F)C(F)(F)C(F)(F)C(F)(F)F`: the outcome was inactive.

Take `OC[C@H]1O[C@@](CO)(O[C@H]2O[C@H](CO)[C@@H](O)[C@H](O)[C@H]2O)[C@@H](O)[C@@H]1O`: the compound was classed as inactive. On to `FC(F)(F)C(F)(F)C(F)(F)C(F)(F)C(F)(F)C(F)(F)I`, for which the call was inactive. Regarding `OCCOCCOCCO`, the outcome was inactive. The same measure, in the same setting: in the case of `c1ccc2ncccc2c1` it was “inactive”; in that of `CCc1cccc(CC)c1N`, “inactive”. With `CC(C)c1nnc2ccc(-c3ocnc3-c3cc(F)ccc3F)cn12`, the compound was classed as inactive. Same read-out and setting: in the case of `O=C(O)c1cccc(C[C@@H]2COc3ccc(OCc4nc5cc(F)ccc5s4)cc3[C@@H]2O)c1` it was “inactive”. As to `CCCCCCOC(=O)CC(CC(=O)OCCCCCC)(OC(=O)CCC)C(=O)OCCCCCC`, the call was inactive.

Regarding `CC[C@H](C)C(=O)O[C@H]1C[C@H](O)C=C2C=C[C@H](C)[C@H](CC[C@@H](O)C[C@@H](O)CC(=O)O)[C@H]21`, the compound was called inactive. With `O=C(O)CO`, the compound was classed as inactive. As to `NC(=O)N(O)[C@@H]1COc2cc(OCc3ccccc3)ccc21`, the call was inactive.

With `CCOc1ccc2[nH]cc(C(=O)NCc3ccccc3)c(=O)c2n1`, the compound was classed as inactive.

`C[C@]12C=CC(=O)C=C1CC[C@H]1[C@@H]3C[C@@H](O)[C@](O)(C(=O)CO)[C@@]3(C)C[C@H](O)[C@@]12F`: the compound was classed as inactive. On the same count and under the same terms, as for `O=C(O)c1cccc(C(=O)O)c1`, the entry is “inactive”; as for `CCCCN1C(=O)[C@@H]([C@H](O)C2CCCCC2)NC(=O)C12CCN(Cc1ccc(Oc3ccc(C(=O)O)cc3)cc1)CC2`, “inactive”; as for `FC(F)(F)COC(OCC(F)(F)F)OCC(F)(F)F`, “inactive”.

Turning to `Cc1ncc([C@@H](CCCCCCc2ccc3c(n2)NCCC3)CC(=O)O)cn1`, the compound was classed as inactive. On the same count and under the same terms, as for `C[Si](C)(C)C(F)(F)C(F)(F)C(F)(F)F`, the entry is “inactive”; as for `CCOC(N)=O`, “inactive”.

`CCCc1ccccc1`: the call was inactive. On to `CCCCCCCCN(C)C`, for which the result was inactive. On the same count and under the same terms, as for `OCC(CO)(CO)CO`, the entry is “inactive”.

Turning to `S=P(N1CC1)(N1CC1)N1CC1`, the call was inactive.

Regarding `OC(Cn1cncn1)(Cn1cncn1)c1ccc(F)cc1F`, the result was inactive. Turning to `C=CCc1cc(S(=O)(=O)c2ccc(O)c(CC=C)c2)ccc1O`, the AC50 was 17.4 µM (active). For `c1ccc2c(c1)-c1cccc3c1c-2cc1ccccc13`, the compound was called inactive.

On to `c1ccc(C(O[C@@H]2CCCN(CCc3ccc4c(c3)OCO4)C2)c2ccccc2)cc1`, for which the call was inactive.

For the compound `Cc1cccc(O)c1C`, the call was inactive. As for `CCN(CC)C(=S)SSC(=S)N(CC)CC`, the result was inactive. With `CC1(C)C(=O)N(Cl)C(=O)N1Cl`, the compound was classed as inactive. The same measure, in the same setting: as for `Nc1ccn([C@@H]2O[C@H](CO)[C@@H](O)[C@@H]2O)c(=O)n1`, the entry is “inactive”.

Consider `CC(C)CCCCCCOC(=O)C1CCCCC1C(=O)OCCCCCCC(C)C` (stereo not given), for which the outcome was inactive. As to `CCCCCCCCCCCCCCCCOS(=O)(=O)O`, the compound was called inactive.

As to `Cc1ccc(S(=O)(=O)NC(=O)NN2CCCCCC2)cc1`, the result was inactive. Turning to `Cn1c(=O)c2[nH]cnc2n(C)c1=O`, the compound was called inactive.

Regarding `COc1cc(C(C)C)c2c(c1)S(=O)(=O)N(COc1cc(=O)n3cccc(OCCN4CCCCC4)c3n1)C2=O`, the AC50 was 8.25 µM (active).
